# Results published in PubChem BioAssay AID2308 (National Center for Advancing Translational Sciences (NCATS), 2010).
# Results filed as inconclusive are left out. Active and inactive are the calls of the source. Calls follow the shape of the dose curve; as a rule, active = well fitted curve in the direction sought with a large enough effect in the signal ratio (not every such curve was filed as active); inconclusive = small, poorly fitted or top-dose-only effect, or a change in a side signal; inactive = no such curve, though single readings can be large or run the other way; the % refers to the signal ratio.
# Target: Inositol monophosphatase 1 (Rattus norvegicus) (UniProt P97697)
# Sequence (P97697 whole entry, looked up): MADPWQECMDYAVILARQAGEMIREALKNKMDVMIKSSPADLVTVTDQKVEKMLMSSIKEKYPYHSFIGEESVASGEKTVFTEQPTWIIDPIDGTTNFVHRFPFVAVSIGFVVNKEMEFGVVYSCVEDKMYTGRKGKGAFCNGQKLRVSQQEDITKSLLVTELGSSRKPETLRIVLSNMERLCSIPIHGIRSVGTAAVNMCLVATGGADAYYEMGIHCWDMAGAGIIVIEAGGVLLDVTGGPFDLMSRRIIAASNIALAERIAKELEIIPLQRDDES
# Assay: Confirmation Assay for Identifying the Cell-Membrane Permeable IMPase Inhibitors
# Conditions: CHO-M1 cells, carbachol-stimulated IP1 accumulation, HTRF ratio; series mostly up to 41.5 µM; activity change, negative = inhibition: at the top concentration
# From the text: NIH Chemical Genomics Center [NCGC] NIH Molecular Libraries Probe Production centers Network [MLPCN] MLPCN Grant: X01 MH082413-01 Assay Submitter (PI): Wei Zheng NCGC Assay Overview: Lithium has been widely used for the treatment of bipolar disorder. But lithium has a narrow therapeutic index and it can cause side effects such as thirst, weight gain, tremor, polyuria and memory problems. Although the mechanism for lithium action in treatment of bipolar disorder is still not fully understood, inhibition of inositol monophosphatase (IMPase) and the subsequent depletion of the inositol pool in living cells have been implicated as the primary therapeutic benefit of lithium therapy. Therefore, a selective IMPase inhibitor with reduced side effects might be a good drug candidate to replace lithium for the treatment of bipolar disorder. Several IMPase inhibitors have been discovered previously. However, they are not suitable for therapeutic use because of their poor cell membrane penetrability or oral bioavailability; the development of new cell-permeable IMPase inhibitors is needed. IMPase catalyzes the hydrolysis of inositol-1-phosphate (IP1) to release free inositol. Binding of an agonist to a Gq coupled GPCR results in the activation of PLC, which hydrolyzes the PIP2 to form inositol-1,4,5-trisphosphate (IP3) and diacyl glycerol (DAG). While DAG activates protein kinase C (PKC), IP3 triggers the elevation of intracellular free Ca2+. The IP3 is very rapidly inactivated by hydrolysis to IP2, IP1 and then inositol by a series of enzymes including IMPase. Free inositols are used for synthesis of PI and thus start another inositol cycle. To identify new cell-permeable IMPase inhibitors, we developed a cell-based IMPase assay in which the cytosolic IP1 is measured by a time-resolved fluorescence resonance energy transfer (TR-FRET) assay. In this assay, an IP1 specific antibody is used to detect the labeled IP1 tracer. When the cell lysate contains the elevated IP1 due to the inhibition of IMPase, the TR-FRET between the labeled antibody and IP1 tracer is disrupted resulting in a reduction in the total signal. Since the TR-FRET is used, this cell-based assay is a homogenous assay without cell wash and medium change that is suitable for assay miniaturization and HTS.
# NCGC IMPase Assay Protocol Summary A Chinese hamster ovary (CHO) cell line stably expressing the M1 receptor (CHO-M1) was obtained from ATCC and maintained in F-12 Kaighn's media (Invitrogen, Carlsbad, CA, 21127) supplemented with 10 % FBS, 100 units/ml penicillin, 100 ug/ml streptomycin and 250 ug/ml geneticin at 37C, 5% CO2 in a humidified atmosphere. Before the assay, aliquots of cells were frozen and stored at -135C. The assay was performed in 1536-well format. Data are reported for both the ratio of the two emission wavelengths, and also for the component 'donor' channel, Em2=620. Data were normalized to the controls for basal activity (DMSO only) and 100% inhibition (18.4 mM LiCl). AC50 values were determined from concentration-response data modeled with the standard Hill equation. IMPase 1536-well assay protocol: (1) Plate 4 ul/well (2000 cells) of cell suspension from frozen CHO-M1 Cells in white, tissue culture treated 1536-well plates that are cultured at 37C, 5 % CO2 for 16 to 30 hours. (2) Add 23 nl/well of compound in DMSO solution. The final titration for each compound was between 0.6 nM and 46 uM. […]
Structure (SMILES),"activity change, negative = inhibition",Potency
N#CC1=C(N)Oc2n[nH]c(-c3ccccn3)c2C1c1c(F)cccc1Cl (stereo unspecified),22.4% (inactive),–
N#CCN1CCC(c2cc(-c3ccco3)n[nH]2)CC1,11.4% (inactive),–
Cc1ccc(-c2c(C(=O)Nc3ccccc3C)c(C)[nH]c(=S)c2C#N)o1,-20.4% (inactive),–
COc1ccc(N2CSC3=C(C#N)C(c4cccs4)CC(=O)N3C2)cc1 (stereo unspecified),-29.2% (inactive),–
CCOC(=O)c1cc2c(=O)n3ccccc3nc2n(Cc2ccco2)c1=NC(=O)c1cccnc1,-14.5% (inactive),–
O=C(NCCCn1ccnc1)c1cc(-c2ccncc2)nc2ccccc12,3.25% (inactive),–
O=C(CCC(=O)c1cccs1)NCc1cccnc1,11.4% (inactive),–
COc1ccc(/C=C2\CCCC3C2=NN(C(=O)c2ccco2)C3c2ccc(OC)c(OC)c2)cc1OC (stereo unspecified),-14.2% [at 198 µM] (inactive),–
COc1cccc(NC(=O)CN(C)C(C)C(=O)Nc2cc([N+](=O)[O-])ccc2Cl)c1 (stereo unspecified),33.2% (inactive),–
C[N+](C)(CCCCCC[N+](C)(C)CCCN1C(=O)c2cccc3cccc(c23)C1=O)CCCN1C(=O)c2cccc3cccc(c23)C1=O,-14.1% (inactive),–
CNC(=O)c1ccc(NC(=O)/C=C/c2cccc(F)c2)cc1,2.85% (inactive),–
CC1(C)Cc2c(ccc3ccccc23)C2=C(C(=O)N3CCCC3)C(=O)C(=O)N21,18.9% (inactive),–
CCc1c(C)nc2c(OC)cccc2c1SCCC(=O)O,-23.6% (inactive),–
O=C(NC1CCS(=O)(=O)C1)C1C2CC3CC(C2)CC1C3 (stereo unspecified),13.9% (inactive),–
COc1ccc2oc(-c3ccccc3)c(C(N)=O)c2c1,6.28% (inactive),–
COc1ccc(C2c3c(ncn(CCN4CCOCC4)c3=N)Oc3ccc4ccccc4c32)cc1OC (stereo unspecified),-8.46% (inactive),–
CC(C)(C)c1ccc(-c2nnc3sc(-c4ccccn4)nn23)cc1,-5.12% [at 198 µM] (inactive),–
N#Cc1c(-c2ccc(Br)cc2)nc2n(c1=O)CCCS2,-12.4% (inactive),–
CC(=O)C1=C(O)C(=O)N(Cc2ccco2)C1c1ccccc1F (stereo unspecified),-31.2% (inactive),–
O=P(O)(OCc1ccccc1)OCc1ccccc1,17.9% (inactive),–
[Li+],–,708 µM (active)
